According to PubChem BioAssay (EPA / NIEHS):
Several values for one entry are separate records, joined by “and”; a condition that tells them apart may be missing. Identical values can stand only once. More than one record can exist for a structure, and the calls need not agree. Activity calls are given as the source filed them. How the source made its calls: active means hit-call score of the fitted dose curve at least 0.9, where 1 is the maximum; inactive means score below 0.9.

How the values were obtained:
[1] = BSK_CASM3C_SRB: Viability Assessment in the BioMAP Diversity Plus: CASM3C Assay (AID 2283050); details: primary human coronary artery smooth muscle cells;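 further: total protein by SRB staining as cytotoxicity measure in parallel cultures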
[2] = read-out: Thrombomodulin, THBD (gene 7056); assay: BSK_CASM3C_Thrombomodulin: BioMAP Diversity Plus: CASM3C Assay for Thrombomodulin Biomarker Activity (AID 2283051); details: primary human coronary artery smooth muscle cells; actives raise or lower the signal;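 further: thrombomodulin protein level measured by ELISA 24 h after dosing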
[3] = read-out: Tissue Factor, F3 (gene 2152); assay: BSK_CASM3C_TissueFactor: BioMAP Diversity Plus: CASM3C Assay for Tissue Factor Biomarker Activity (AID 2283052); details: primary human coronary artery smooth muscle cells; actives raise or lower the signal;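 further: cell surface tissue factor protein level read by ELISA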
[4] = read-out: Interferon-gamma inducible Protein 10 (IP10), CXCL10 (gene 3627); assay: BSK_hDFCGF_IP10: BioMAP Diversity Plus: hDFCGF Assay for Interferon-gamma inducible Protein 10 (IP10) Biomarker Activity (AID 2283053); details: primary human foreskin fibroblasts; actives raise or lower the signal
How it was run: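 Chemical-treated human skin fibroblasts (primary) were sampled at 24 h for IP-10 by ELISA. Both increases and decreases relative to DMSO were scored.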

[5] = read-out: Urokinase-type plasminogen activator receptor (uPAR), PLAUR (gene 5329); assay: BSK_CASM3C_uPAR: BioMAP Diversity Plus: CASM3C Assay for Urokinase-type plasminogen activator receptor (uPAR) Biomarker Activity (AID 2283054); details: primary human coronary artery smooth muscle cells; actives raise or lower the signal;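 further: cell-surface uPAR protein level quantified by ELISA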
[6] = read-out: Vascular cell adhesion molecule 1 (VCAM1), VCAM1 (gene 7412); assay: BSK_CASM3C_VCAM1: BioMAP Diversity Plus: CASM3C Assay for Vascular cell adhesion molecule 1 (VCAM1) Biomarker Activity (AID 2283055); details: primary human coronary artery smooth muscle cells; actives raise or lower the signal;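 further: VCAM-1 protein level quantified by ELISA on the cells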
[7] = read-out: Collagen III, COL3A1 (gene 1281); assay: BSK_hDFCGF_CollagenIII: BioMAP Diversity Plus: hDFCGF Assay for Collagen III Biomarker Activity (AID 2283056); details: primary human foreskin fibroblasts; actives raise or lower the signal
How it was run: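 Response relative to DMSO, fitted in both directions, reflects ELISA-measured collagen III in human primary skin fibroblasts 24 h after compound addition.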

[8] = read-out: Epidermal growth factor receptor (EGFR), EGFR (gene 1956); assay: BSK_hDFCGF_EGFR: BioMAP Diversity Plus: hDFCGF Assay for Epidermal growth factor receptor (EGFR) Biomarker Activity (AID 2283057); details: primary human foreskin fibroblasts; actives raise or lower the signal
How it was run: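 Cell-based multiplexed assay in primary human foreskin fibroblasts. EGFR is read by ELISA 24 h after treatment and compared with DMSO controls.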

[9] = read-out: Interleukin-8 (IL8), CXCL8 (gene 3576); assay: BSK_hDFCGF_IL8: BioMAP Diversity Plus: hDFCGF Assay for Interleukin-8 (IL8) Biomarker Activity (AID 2283058); details: primary human foreskin fibroblasts; actives raise or lower the signal
How it was run: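 Fibroblast monolayers (human foreskin, hDFCGF) received test chemical for 24 h before ELISA detection of IL-8; either increases or decreases relative to DMSO count as activity.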

[10] = BSK_hDFCGF_Proliferation: Cell Proliferation Assessment in the BioMAP Diversity Plus: hDFCGF Assay (AID 2283059); details: primary human foreskin fibroblasts;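 further: curves fitted for both rise and fall of signal versus DMSO baseline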
How it was run: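 Steps: dose primary human dermal fibroblasts (foreskin); […] fix in 10% TCA; stain with 0.1% SRB; read 560 nm; fit gain or loss of signal against DMSO.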

[11] = BSK_hDFCGF_SRB: Viability Assessment in the BioMAP Diversity Plus: hDFCGF Assay (AID 2283061); details: primary human foreskin fibroblasts;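 further: cells exposed to compound for 24 h before the read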
How it was run: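 SRB-based viability read on primary human skin fibroblasts at 24 h: TCA fixation, 0.1% dye, 560 nm. Gain or loss of signal is fitted against the DMSO negative control.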

[12] = read-out: TIMP metallopeptidase inhibitor 1 (TIMP1), TIMP1 (gene 7076); assay: BSK_hDFCGF_TIMP1: BioMAP Diversity Plus: hDFCGF Assay for TIMP metallopeptidase inhibitor 1 (TIMP1) Biomarker Activity (AID 2283062); details: primary human foreskin fibroblasts; actives raise or lower the signal
How it was run: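 Bidirectional curve fitting against DMSO baseline yielded this endpoint, based on ELISA detection of TIMP-1 in primary human foreskin fibroblasts exposed to compound for 24 h.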

[13] = read-out: Monokine induced gamma interferon (MIG), CXCL9 (gene 4283); assay: BSK_hDFCGF_MIG: BioMAP Diversity Plus: hDFCGF Assay for Monokine induced gamma interferon (MIG) Biomarker Activity (AID 2283063); details: primary human foreskin fibroblasts; actives raise or lower the signal
How it was run: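 Endpoint derived by bidirectional fitting relative to DMSO; MIG quantified via ELISA in primary human foreskin fibroblasts harvested 24 h after dosing.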

[14] = read-out: Matrix Metallopeptidase 1 (MMP1), MMP1 (gene 4312); assay: BSK_hDFCGF_MMP1: BioMAP Diversity Plus: hDFCGF Assay for Matrix Metallopeptidase 1 (MMP1) Biomarker Activity (AID 2283064); details: primary human foreskin fibroblasts; actives raise or lower the signal
How it was run: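 Human foreskin fibroblasts exposed to chemical for 24 h; MMP1 detected by ELISA, with DMSO as baseline for bidirectional fitting.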

[15] = read-out: Vascular cell adhesion molecule 1 (VCAM1), VCAM1 (gene 7412); assay: BSK_hDFCGF_VCAM1: BioMAP Diversity Plus: hDFCGF Assay for Vascular cell adhesion molecule 1 (VCAM1) Biomarker Activity (AID 2283065); details: primary human foreskin fibroblasts; actives raise or lower the signal;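 on AC50: VCAM-1 protein level quantified by ELISA after 24 h chemical exposure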
How it was run: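 Measured after 24 h chemical treatment of primary human skin fibroblasts, VCAM-1 was detected by ELISA and concentration-response analysed in both directions versus DMSO vehicle.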

[16] = read-out: Plasminogen activator inhibitor-1 (PAI1), SERPINE1 (gene 5054); assay: BSK_hDFCGF_PAI1: BioMAP Diversity Plus: hDFCGF Assay for Plasminogen activator inhibitor-1 (PAI1) Biomarker Activity (AID 2283066); details: primary human foreskin fibroblasts; actives raise or lower the signal
How it was run: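 Human skin fibroblast cultures receive chemical for 24 h before PAI-1 is measured by ELISA; signal changes are fitted bidirectionally against DMSO-treated wells.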

[17] = read-out: Intercellular Adhesion Molecule 1 (ICAM1), ICAM1 (gene 3383); assay: BSK_KF3CT_ICAM1: BioMAP Diversity Plus: KF3CT Assay for Intercellular Adhesion Molecule 1 (ICAM1) Biomarker Activity (AID 2283067); details: primary human keratinocytes with fibroblasts; actives raise or lower the signal
How it was run: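 Bidirectional curve fitting against a DMSO baseline was applied to ICAM-1 ELISA signal from primary human skin co-cultures harvested 24 h after treatment, with SRB staining of parallel wells for overt cytotoxicity.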

[18] = read-out: Interferon-gamma inducible Protein 10 (IP10), CXCL10 (gene 3627); assay: BSK_KF3CT_IP10: BioMAP Diversity Plus: KF3CT Assay for Interferon-gamma inducible Protein 10 (IP10) Biomarker Activity (AID 2283068); details: primary human keratinocytes with fibroblasts; actives raise or lower the signal
How it was run: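 KF3CT co-culture (keratinocytes + foreskin fibroblasts), 24 h compound, IP-10 by ELISA; bidirectional fit vs DMSO baseline.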

[19] = BSK_KF3CT_SRB: Viability Assessment in the BioMAP Diversity Plus: KF3CT Assay (AID 2283069); details: primary human keratinocytes with fibroblasts;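 further: fitted for both signal gain and loss against DMSO baseline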
How it was run: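 Overt cytotoxicity is assessed as total protein by sulforhodamine B staining in parallel human skin co-cultures at 24 h after dosing. DMSO serves as negative control and baseline.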

[20] = read-out: Macrophage colony-stimulating factor (MCSF), CSF1 (gene 1435); assay: BSK_hDFCGF_MCSF: BioMAP Diversity Plus: hDFCGF Assay for Macrophage colony-stimulating factor (MCSF) Biomarker Activity (AID 2283060); details: primary human foreskin fibroblasts; actives raise or lower the signal
How it was run: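 fibroblasts (human foreskin, primary), 24 h post-dose; M-CSF by ELISA; bidirectional fit, DMSO = baseline.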

Measured: AC50

COc1nc(C)nc(NC(=O)NS(=O)(=O)c2ccccc2Cl)n1
active: [18] 0.148 µM
inactive: [1] | [2] | [3] | [4] | [5] | [6] | [7] | [8] | [9] | [10] | [11] | [12] | [13] | [14] | [15] | [16] | [17] | [18] | [19]

CCNc1nc(Cl)nc(NC(C)C)n1
active: [5] 20 µM | [18] 0.148 µM
not listed: [11]
inactive: all other assays above

CCCC1COC(Cn2cncn2)(c2ccc(Cl)cc2Cl)O1 (stereo not drawn)
active: [2] 7.5 µM | [10] 4.49 µM
not listed: [11]
inactive: all other assays above

CCCN(CCC)c1c([N+](=O)[O-])cc(S(N)(=O)=O)cc1[N+](=O)[O-]
active: [1] 35.6 µM [middle of 4 runs] | [2] 37.6 µM and 34.1 µM | [3] 21.1 µM and 34.7 µM and 30.7 µM | [4] 32.5 µM and 31.4 µM | [5] 34.5 µM [middle of 4 runs] | [6] 36.4 µM [middle of 4 runs] | [7] 30.9 µM and 16.5 µM | [9] 34.5 µM | [10] 24.3 µM [middle of 4 runs] | [11] 21.1 µM and 29.3 µM and 31.4 µM | [12] 33.5 µM and 34 µM | [13] 32 µM and 34.1 µM | [14] 33.6 µM and 348 nM | [15] 32.7 µM and 35.6 µM | [16] 21.1 µM and 21.6 µM | [19] 34.6 µM
inactive: [2] | [3] | [4] | [7] | [8] | [9] | [12] | [13] | [14] | [15] | [16] | [17] | [18] | [19]
